Seven sequences from the supplement of paper PMC6555819 can be followed below.

What all share (experiment): PBM binding z-score (relative to random genomic background probes); higher = stronger binding; sequences stand for … in GC…GCGATTGACAGCGTAGAATGAAGG
The test system of experiment [1] is FXR:RXRa (NR concentration 270 nM, RXRa partner concentration 90 nM). A digest of the protocol: (§1)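 For binding z-scores, the reference was random background probes on custom Agilent 4×180K protein-binding microarrays. These arrays were incubated 1 h with ligand-free nuclear receptor dimers in PBS pH 7.4, 2% milk, 0.02% Triton X-100, 1 mM DTT, 0.2 mg/mL BSA and 0.4 mg/ml salmon testes DNA. Fluorescence was scanned after antibody detection of each partner (one per run) and regression-normalized.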

Experiment [2] relates to LXRa:RXRa (NR concentration 270 nM, RXRa partner concentration 90 nM). A digest of the protocol:
as §1

Experiment [3] deals with LXRa homodimer (NR concentration 270 nM). A digest of the protocol:
as §1

Experiment [4] has as its system LXRb:RXRa (NR concentration 270 nM, RXRa partner concentration 90 nM). A digest of the protocol:
as §1

For experiment [5], the system named is LXRb homodimer (NR concentration 270 nM). A digest of the protocol: as §1
The test system of experiment [6] is PPARa:RXRa (NR concentration 270 nM, RXRa partner concentration 90 nM). A digest of the protocol: as §1
Experiment [7] relates to PPARg:RXRa (NR concentration 180 nM, RXRa partner concentration 90 nM). A digest of the protocol:
as §1

In experiment [8] the test system is PPARg:RXRa 270nM:90nM, anti-RXR (NR concentration 270 nM, RXRa partner concentration 90 nM). A digest of the protocol: as §1
For experiment [9], the system named is PPARg:RXRa 30nM:10nM, anti-RXR (NR concentration 30 nM, RXRa partner concentration 10 nM). A digest of the protocol: as §1
Experiment [10] deals with PPARg:RXRa 90nM:30nM, anti-RXR (NR concentration 90 nM, RXRa partner concentration 30 nM). A digest of the protocol:
as §1

The test system of experiment [11] is PPARg:RXRa DBDmut IVT, anti-RXR (DBD mutation: RXRa K156A/R161A, NR concentration 270 nM, RXRa partner concentration 90 nM). A digest of the protocol:
as §1

In experiment [12] the test system is PPARg:RXRa IVT, anti-PPARg (NR concentration 270 nM, RXRa partner concentration 90 nM). A digest of the protocol: as §1
For experiment [13], the system named is PPARg DBDmut IVT, anti-PPARg (DBD mutation: PPARg1 K132A/R137A, NR concentration 270 nM). A digest of the protocol: as §1
For experiment [14], the system named is PPARg homodimer (NR concentration 180 nM). A digest of the protocol: as §1
Experiment [15] has as its system PXR:RXRa (NR concentration 270 nM, RXRa partner concentration 90 nM). A digest of the protocol:
as §1

Experiment [16] deals with PXR homodimer (NR concentration 270 nM). A digest of the protocol:
as §1

In experiment [17] the test system is RARa:RXR (NR concentration 270 nM, RXRa partner concentration 90 nM). A digest of the protocol: as §1
In experiment [18] the test system is RARa homodimer (NR concentration 270 nM). A digest of the protocol: as §1
Experiment [19] relates to RARb:RXRa (NR concentration 270 nM, RXRa partner concentration 90 nM). A digest of the protocol:
as §1

Experiment [20] deals with PPARg DBDmut:RXRa IVT, anti-PPARg (DBD mutation: PPARg1 K132A/R137A, NR concentration 270 nM, RXRa partner concentration 90 nM). A digest of the protocol: as §1

In the case of ATATGTGGGTTAGGGTCATTCAGAAAGTAGGGAA, the PBM binding z-score in experiment [1] stood at 5.21; in experiment [2], 4.67; in experiment [3], 1.97; in experiment [4], 5.31; in [5] it was 3.87; in experiment [6] it was 5.7. Moreover, the PBM binding z-score in experiment [7] turned out to be 7.6; in [8] it was 6.42; in experiment [9] it was 3.82; in [10], 5.8; in [11] it was 6.19; in experiment [12], 6.44. For the same sequence, the PBM binding z-score came out at 2.69 in [13]; 4.09 in experiment [14]; 5.1 in experiment [15]; 3.66 in experiment [16]; 5.02 in experiment [17]; 3.33 in experiment [18]. Further, the PBM binding z-score in [19] stood at 3.45.
Regarding ACTATCAGGCCAAGGGTCACTCAAGATTAGTCCG, the PBM binding z-score in [1] was 2.77; in [2] it was 3.13; in experiment [3], 0.488; in [4] it was 2.87; in [5], 0.938; in experiment [6] it was 4.54. For the same sequence, the PBM binding z-score is 7.66 in experiment [7]; 7.12 in experiment [8]; 6.22 in experiment [9]; 7.87 in [10]; 1.26 in [11]; 3.82 in [12]. For the same sequence, the PBM binding z-score in experiment [20] was found to be 0.909; in experiment [13], 0.584; in experiment [14] it was 3.28; in [16], 0.337; in [17], 4.42; in [18], 1.45. The PBM binding z-score in experiment [19] turned out to be 3.72.
As for TCTCGGAGGACACGAAAGGGCAGAGCTCGACATC, the PBM binding z-score in experiment [1] was 0.131; in experiment [2] it was 0.581; in experiment [3], -0.282; in [4], -0.082; in experiment [5], -0.72; in experiment [6] it was 0.48. For the same sequence, the PBM binding z-score was determined as 0.29 in experiment [7]; 0.85 in [8]; 1.65 in [9]; 1.2 in [10]; 1.43 in experiment [11]; 0.279 in [12]. Moreover, the PBM binding z-score is -1.54 in [20]; -1.04 in experiment [13]; -0.108 in [14]; -0.585 in experiment [16]; 0.468 in experiment [17]; -0.203 in experiment [18]. For the same sequence, the PBM binding z-score in [19] was determined as 2.42.
As to GATACAAGGTCAGCTAGAGGCCAGAGTATGGAAA, the PBM binding z-score is 5.51 in experiment [1]; 3.77 in experiment [2]; 0.325 in experiment [3]; 2.78 in [4]; -0.103 in [5]; 4.53 in [6]. In addition, the PBM binding z-score was determined as 3.95 in [7]; 3.5 in experiment [8]; 1.23 in experiment [9]; 2.18 in experiment [10]; 2.56 in experiment [11]; 3.25 in experiment [12]. For the same sequence, the PBM binding z-score in experiment [20] came out at 0.75; in experiment [13], 0.155; in experiment [14], 3.37; in [16], 0.19; in experiment [17], 4.64; in [18] it was 1.06. In [19], this sequence yielded a PBM binding z-score of 5.05.
For the sequence GATACAGGGGCAAGGCCAGAGTACGCGTATTGAT, the PBM binding z-score in experiment [1] is -0.0183; in [2], -0.167; in experiment [3], -0.13; in [4] it was 0.382; in [5] it was -0.692; in experiment [6], 0.546. Further, the PBM binding z-score is 0.875 in experiment [7]; 0.31 in experiment [8]; 0.0579 in experiment [9]; 0.23 in experiment [10]; 0.794 in [11]; 0.691 in experiment [12]. Moreover, the PBM binding z-score was -0.76 in [20]; -0.28 in experiment [13]; 0.334 in experiment [14]; 0.0474 in [16]; 0.0151 in experiment [17]; -0.216 in experiment [18]. The PBM binding z-score in [19] was determined as 1.65.
For CGTCCAAGGTCATACGAGGTCAGTGAAGACAGAT, the PBM binding z-score was determined as 7.86 in [1]; 7.57 in [2]; 5.5 in [3]; 6.63 in experiment [4]; 1.78 in experiment [5]; 5.87 in [6]. Besides, the PBM binding z-score in [7] turned out to be 5.57; in experiment [8], 5.9; in experiment [9], 2.88; in experiment [10] it was 4.6; in experiment [11], 3.46; in experiment [12], 4.63. Besides, the PBM binding z-score came out at 1.25 in experiment [20]; 0.789 in [13]; 5.5 in experiment [14]; 9.7 in experiment [16]; 6.69 in experiment [17]; 2.69 in experiment [18]. The sequence further came in with a PBM binding z-score in experiment [19] of 5.43.
Turning to CGAACTAGGTAACCAGGACAGTGAAGAGGTTGGA, the PBM binding z-score was -0.0198 in [1]; -0.368 in [2]; -0.222 in experiment [3]; -0.525 in experiment [4]; -0.784 in experiment [5]; 1.66 in experiment [6]. Further, the PBM binding z-score in [7] was found to be 2.32; in [8], 2; in experiment [9] it was 0.303; in experiment [10] it was 0.958; in [11], 6.32; in experiment [12], 5.77. Moreover, the PBM binding z-score was -0.0996 in [13]; 0.22 in experiment [14]; -0.312 in experiment [15]; 0.0727 in [16]; -0.0151 in experiment [17]; -0.648 in experiment [18]. Moreover, the PBM binding z-score in [19] worked out at 0.0285.
